# Results filed as inconclusive are left out. A number with no mark means an inactive call. Calls of active or inactive are those of the source. Calls come from the whole dose curve.
# Target: Peroxisome proliferator-activated receptor delta (Homo sapiens) (UniProt Q03181)
# Test: qHTS assay for small molecule agonists of peroxisome proliferator-activated receptor delta signaling (AID 588534);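 note: 0% = DMSO basal wells and 100% = positive control agonist at 10 µM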
# Details: HEK293T PPARdelta-UAS-bla, beta-lactamase ratio, 18 h; series mostly up to 76.7 µM; activation: at the top concentration
# Procedure, shortened: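 Agonist-mode beta-lactamase reporter readout (CCF4 dye, 2 h at RT) after 18 h at 37 °C exposure to a titration; Hill-equation fitting gave EC50 and maximal response.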
# Chain of Peroxisome proliferator-activated receptor delta (Homo sapiens) (Q03181 whole entry, looked up): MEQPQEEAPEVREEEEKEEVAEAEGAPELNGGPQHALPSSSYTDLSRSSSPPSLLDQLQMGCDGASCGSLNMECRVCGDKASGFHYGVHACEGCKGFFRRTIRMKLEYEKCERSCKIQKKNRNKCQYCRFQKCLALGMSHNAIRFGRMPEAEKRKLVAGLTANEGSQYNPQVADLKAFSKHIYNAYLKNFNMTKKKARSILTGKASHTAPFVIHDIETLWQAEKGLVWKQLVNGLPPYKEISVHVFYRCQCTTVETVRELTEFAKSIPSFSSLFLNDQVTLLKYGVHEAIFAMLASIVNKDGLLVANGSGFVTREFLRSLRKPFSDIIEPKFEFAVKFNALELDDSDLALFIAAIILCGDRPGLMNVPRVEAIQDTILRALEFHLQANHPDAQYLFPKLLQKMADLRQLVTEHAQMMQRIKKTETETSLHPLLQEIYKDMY
Compound,activation [%],outcome
NC[C@H](O)c1ccc(O)c(O)c1,-0.766,
NS(=O)(=O)c1cc2c(cc1Cl)NC=NS2(=O)=O,-1.03,
Cc1ccccc1C(OCCN(C)C)c1ccccc1 (centres undefined),-9.38,
CCCc1cc(=O)[nH]c(=S)[nH]1,,inactive
Cc1ccc(S(=O)(=O)NC(=O)NN2CCCCCC2)cc1,2.53,
O=C1NC(=O)C(c2ccccc2)(c2ccccc2)N1,,inactive
CN(C)/N=N/c1nc[nH]c1C(N)=O,-8.63,
C[C@](N)(Cc1ccc(O)c(O)c1)C(=O)O,-2.32,
CCCNC(=O)NS(=O)(=O)c1ccc(Cl)cc1,,inactive
O=c1[nH]cnc2c1ncn2[C@H]1CC[C@@H](CO)O1,,inactive
CC1=C(/C=C/C(C)=C/C=C/C(C)=C/C(=O)Nc2ccc(O)cc2)C(C)(C)CCC1,-4.86,
Cn1cnc([N+](=O)[O-])c1Sc1ncnc2nc[nH]c12,,inactive
CCCN(CCC)S(=O)(=O)c1ccc(C(=O)O)cc1,,inactive
OCCOCCN1CCN(C(c2ccccc2)c2ccc(Cl)cc2)CC1 (centres undefined),-7.55,
NC(=O)N/N=C/c1ccc([N+](=O)[O-])o1,,inactive
CC[C@H](C)C(=O)O[C@H]1C[C@@H](C)C=C2C=C[C@H](C)[C@H](CC[C@@H]3C[C@@H](O)CC(=O)O3)[C@H]21,-12.1,
Cc1ncc([N+](=O)[O-])n1CCO,0.45,

Compound,activation [%],outcome
O=C1CCC(N2C(=O)c3ccccc3C2=O)C(=O)N1 (centres undefined),6.42,
CCc1nc(N)nc(N)c1-c1ccc(Cl)cc1,-6.99,
O=NN(CCCl)C(=O)NCCCl,-2.97,
C#C[C@]1(O)CC[C@H]2[C@@H]3CCC4=Cc5oncc5C[C@]4(C)[C@H]3CC[C@@]21C,-7.72,
O=c1[nH]cc(F)c(=O)[nH]1,0.619,
OC(Cn1cncn1)(Cn1cncn1)c1ccc(F)cc1F,-1.07,
Clc1ccc(C(c2ccccc2Cl)C(Cl)Cl)cc1 (centres undefined),-5.49,
C[C@@H]1C[C@H]2[C@@H]3CCC4=CC(=O)C=C[C@]4(C)[C@@]3(F)[C@@H](O)C[C@]2(C)[C@@]1(O)C(=O)CO,,inactive
Nc1ncn([C@@H]2O[C@H](CO)[C@@H](O)[C@H]2O)c(=O)n1,,inactive
CCCCNC(=O)NS(=O)(=O)c1ccc(C)cc1,,inactive
Cc1cn([C@H]2C[C@H](N=[N+]=[N-])[C@@H](CO)O2)c(=O)[nH]c1=O,,inactive
COc1cc(Cc2cnc(N)nc2N)cc(OC)c1OC,-0.383,
N=C(N)c1ccc(OCCCCCOc2ccc(C(=N)N)cc2)cc1,-13.6,
CCN(CC)C(=S)SSC(=S)N(CC)CC,-5.2,
CC(=O)N[C@@H](CS)C(=O)O,4.68,
Nc1ccc(O)c(C(=O)O)c1,,inactive
Oc1cccc2cccnc12,,inactive

# Reference: PubChem BioAssay (NCATS)
